The record followed here is ChEMBL document CHEMBL3988442, “University of Dundee, Small-Polar-MMV Screening Library” (2021).

About 13,000 (27%) of roughly 48,000 compounds showed an effect of 50% or more. This is one part of the list.

In this assay the test system is Wolbachia pipientis. As to the kind of experiment: Anti-Wolbachia Cell-Based Screen. The format is functional. Also on record: scale not given: in the data most compounds retested in dose-response had high values. The note with it: 5 µM.
For `CCc1nc(C#N)c(N2CCC(c3nc(-c4ccccc4)no3)CC2)o1`, the “Percent Effect” value is on record as -18.26%. As to `CC(C)n1nc(CN2CCCCC2)c2c1CN(C(=O)c1ccno1)C2.O=C(O)C(F)(F)F`, the “Percent Effect” value turned out to be 85.62%. On to `Cc1ccc2nc(C)c(C)c(C(=O)N3CCS(=O)(=O)CC3)c2c1`, for which the “Percent Effect” value is recorded as 7.171%. With `Cn1cc(CN(Cc2ccccc2)CC(O)c2cccs2)cn1` (stereo unspecified), the “Percent Effect” value amounted to -0.3984%. On to `CCNC(=O)NC(C)(C)C(=O)NCCc1csc2ccccc12`, for which the “Percent Effect” value is listed as 9.687%. For the compound `Cc1nc(CN2CCCC(NCc3ccc(Cl)s3)C2)no1` (stereo unspecified), the “Percent Effect” value was 105.2%. For the compound `COc1c(CNC2CCOc3ccccc32)c(C)nn1C` (stereo unspecified), the “Percent Effect” value is on record as -8.703%. As to `COCC1CN(C(=O)CS(C)(=O)=O)Cc2ncn(CC3CC3)c21` (stereo unspecified), the “Percent Effect” value was determined as 98.19%. The same measure for `COc1cc(C(=O)NS(=O)(=O)c2cccc(C#N)c2)cc(Cl)c1OC`: 0.151%; for `CN(Cc1cnc(N)nc1)C(=O)C1CC(=O)N(Cc2ccncc2)C1` (stereo unspecified): -0.2602%. For `CC[C@@]1(O)CCN(C(=O)CN(C)Cc2ccc(F)cc2)C[C@H]1O`, the “Percent Effect” value amounted to -15.44%.

`CC(C)(C)NCC(=O)N1CCCC(n2ccnc2)C1` (stereo unspecified): the “Percent Effect” value was -1.533%.

On to `Cn1nnc2cc(C(=O)N3CCC(Nc4cccnn4)CC3)ccc21`, for which the “Percent Effect” value came to 108.7%.

As to `Cc1csc2c(N3CCC(NCCCc4cnn(C)c4)CC3)ncnc12`, the “Percent Effect” value turned out to be -7.863%. Take `COCCNc1nc(C)nc2c1CCN(C[C@H]1CC[C@@H](N)CC1)CC2`: the “Percent Effect” value is reported as 85.9%. In the case of `N[C@H]1CN(S(=O)(=O)N2CCCCCC2)C[C@@H]1c1ccccc1`, the “Percent Effect” value was 3.796%.

Regarding `CN(Cc1cc2n(n1)CCCNC2)Cc1ccno1`, the “Percent Effect” value was -18.26%. As for `CC(C)(C#N)c1ccc(NS(=O)(=O)CC2CCCCO2)cc1` (stereo unspecified), the “Percent Effect” value is reported as -23.28%. In the case of `N#Cc1ccc(C(=O)NS(=O)(=O)c2ccc(F)c(F)c2)cc1`, the “Percent Effect” value is given as 6.651%. With `CN(C)Cc1ccc(C2CCCCN2C(=O)c2ncccc2O)cc1` (stereo unspecified), the “Percent Effect” value is 1.796%.

As to `CCC(C)NC(=O)c1cc(S(=O)(=O)N2CCCC2)c(C)s1` (stereo unspecified), the “Percent Effect” value worked out at 99.85%.

For the compound `COc1cc(-c2nc(N)n[nH]2)cc(OC)c1OC`, the “Percent Effect” value was 107.9%. `Cc1[nH]c2c(C)ccc(C)c2c1CC(=O)NCC(O)c1cccnc1` (stereo unspecified): the “Percent Effect” value is listed as 0.3243%. With `CC(C)C(C)N(C)Cc1nnc(-c2ccco2)o1` (stereo unspecified), the “Percent Effect” value was determined as -1.497%. With `Cc1nc(C)n(CC2CCCN(Cc3ccccc3C#N)C2)n1` (stereo unspecified), the “Percent Effect” value was 99.33%.

For the compound `O=C(NCC1(O)CCOc2ccccc21)Nc1ccc2c(c1)OCO2` (stereo unspecified), the “Percent Effect” value is given as 5.05%. Consider `O=C1OCCN1Cc1cccc(C(F)(F)F)c1F`, for which the “Percent Effect” value came out at -20.92%. On to `CCC(CO)N(Cc1ccccn1)C(=O)c1ccc(=O)[nH]c1` (stereo unspecified), for which the “Percent Effect” value is 7.999%. On to `COc1ccccc1C(C)CC(=O)N1CC[C@H](O)C1` (stereo partly specified), for which the “Percent Effect” value came out at 18.86%.

For the compound `CN1C(=O)C2(CCN(S(=O)(=O)C3CC3)CC2)c2ccccc21`, the “Percent Effect” value is -8.422%.

Take `COc1cccc(CCC2CCCN(C(=O)c3n[nH]c4c3CCC4)C2)c1` (stereo unspecified): the “Percent Effect” value is given as 9.398%. As for `CC(C)n1nc2c(cc1=O)CN(Cc1nc(-c3ccco3)no1)CC2`, the “Percent Effect” value is -11.95%. In the case of `CNc1ncc(CN(C)C(=O)[C@@]23CNC[C@@H]2CN(C2CCCC2)C3)cn1`, the “Percent Effect” value is listed as 3.616%. The value for `O=C(c1cn(-c2cc(N3CCOCC3)ncn2)cn1)N1CCSCC1` was -13.27%; that for `CC(=O)N(Cc1ncc(C)o1)C1CCN(Cc2ccccc2C#N)C1` (stereo unspecified) was 110%; that for `O=S(=O)(Cc1ccccc1)c1nnc(N2CCCC2)s1` was -13.72%.

For `Cc1ncc(-c2ccnc(N3CCCCCC3)n2)c(-c2cccnc2)n1`, the “Percent Effect” value is given as -6.559%. As to `CN(C)C(=O)Cc1ccc(-c2cccc3c2CCNC3)cc1`, the “Percent Effect” value is given as 105%. As for `CC(=O)N1Cc2ccccc2CC1C(=O)Nc1ccc(C)cn1` (stereo unspecified), the “Percent Effect” value was -8.335%.

`CCc1noc(C(C)N2CCCN(Cc3noc(C4CC4)n3)CC2)n1` (stereo unspecified): the “Percent Effect” value is 8.614%. For `O=C(CCCNc1ncccn1)N1CCCC(n2cccn2)C1` (stereo unspecified), the “Percent Effect” value is recorded as 2.216%. In the case of `Cc1cccc(-c2noc(CN3CCc4nn(C)c(=O)cc4C3)n2)c1`, the “Percent Effect” value is given as -3.74%.

As to `Cc1nc(-c2ccccc2C)n(CC(=O)NC(C)C2CC2)n1` (stereo unspecified), the “Percent Effect” value is reported as -5.719%. For `COc1cc(-c2nc3c([nH]2)CCCNC3=O)ccc1O`, the “Percent Effect” value is on record as 101.7%.

Take `COCC1c2nnn(C)c2CCN1C(=O)COc1ccccc1C` (stereo unspecified): the “Percent Effect” value was found to be 112%. The same measure for `CN(CCOc1ccccc1F)S(=O)(=O)CC1CCOCC1`: 2.029%; for `CCC(C)(C)NC(=O)c1ccc(-c2ccco2)[nH]c1=O`: -18%.

On to `COC[C@@]12CCO[C@@H]1CCN(Cc1ccc(C)s1)C2.O=C(O)C(F)(F)F`, for which the “Percent Effect” value was -10.75%.

With `NC(=O)C1CCN(Cc2cccc(NC(=O)c3ccsc3)c2)CC1`, the “Percent Effect” value is on record as -7.959%. The value for `O=C(C1CCOCC1)N1CC[C@H]2[C@H]1CCN2c1nncs1.O=C(O)C(F)(F)F` was 9.105%. `Cc1nc(-c2cc(C(=O)NCC(C)(C)CO)c3ccccn23)cs1`: the “Percent Effect” value amounted to -18.5%. `Cc1cccc(C)c1OC1CN(C(=O)C2CCCN(C(=O)N(C)C)C2)C1` (stereo unspecified): the “Percent Effect” value is -13.19%. On to `CC(=O)N[C@@H]1CN(C(=O)CC2CC2)C[C@H]1O`, for which the “Percent Effect” value is on record as 207.4%. For the compound `COCCc1noc(-c2cn(CCc3ccccc3)nn2)n1`, the “Percent Effect” value worked out at -16.95%.

As for `COCCC(=O)N1CCCC1c1csc(Nc2ncccn2)n1` (stereo unspecified), the “Percent Effect” value is listed as 107%. In the case of `CSCCC(=O)N1CCC(c2nccn2CCN(C)C)CC1`, the “Percent Effect” value came out at -6.399%. Regarding `Cc1nnc(C(C)Nc2ccc(OCCc3ccccc3)nc2)o1` (stereo unspecified), the “Percent Effect” value amounted to -0.9062%.

Consider `CCC1CN(CC(=O)NCCOC)CCO1` (stereo unspecified), for which the “Percent Effect” value came out at -3.161%. The same measure for `CCc1noc(CN(CCC2CCCCC2)CC(N)=O)n1`: 163.4%. In the case of `COC(=O)CCCNC(=O)Nc1ccccc1OC`, the “Percent Effect” value is -0.6444%. For the compound `CCn1cnnc1CNC(=O)N1CCN(c2ccccc2O)CC1`, the “Percent Effect” value is on record as 92.65%. The same measure for `Cc1cnc(C(=O)N(CCN(C)C)Cc2ccc(Cl)cc2)cn1`: 18.7%; for `CCc1nc(NS(=O)(=O)c2ccc(F)cc2Cl)no1`: 2.388%. Regarding `O=C(O)C1(Cc2ccc(F)cc2F)CCCN(Cc2ccccn2)C1` (stereo unspecified), the “Percent Effect” value is -12.03%. Consider `COCCN1CCC(NC(=O)C2(c3cc(C)cc(C)c3)CC2)CC1`, for which the “Percent Effect” value was 0.6832%.

In the case of `Cc1cc(O)cc(=O)n1CCCC(=O)Nc1n[nH]c2ccccc12`, the “Percent Effect” value came out at 106.8%. Turning to `O=C(c1coc(CN2CCN(c3ccccc3F)CC2)n1)N1CC=CC1`, the “Percent Effect” value is given as -19.74%. The value for `CCCS(=O)(=O)N1CCC2(CC(C(=O)NCc3cccnc3)=NO2)C1` (stereo unspecified) was -9.91%. For `O=C(Cc1ccc2c(c1)OCC2)Nc1nn[nH]n1`, the “Percent Effect” value was 216.7%. The same measure for `CCCC(=O)NC(C)c1nnc2n1CCC2` (stereo unspecified): 66.57%; for `C[S+]([O-])c1ccc(NC(=O)CC2=CCCCC2)cc1` (stereo unspecified): -2.422%; for `O=C(c1ccc(NC2CC2)nc1)N1CCCC(n2cccn2)C1` (stereo unspecified): -7.453%. Take `O=C(NC1CC1)[C@H]1C[C@H]2OCC[C@H]2N(CC2CCOCC2)C1.O=C(O)C(F)(F)F`: the “Percent Effect” value is on record as 0.97%.

On to `Cc1cccc(OCc2nnc(SCC3CCCN(C)C3)o2)c1` (stereo unspecified), for which the “Percent Effect” value is 17.13%. The value for `CC(Cn1cccn1)C(=O)N1CCC(Nc2cccnn2)CC1` (stereo unspecified) was -6.529%; that for `CCc1cnc(N2C[C@H]3CN(Cc4csc(C)n4)C(=O)[C@H]3C2)nc1.O=C(O)C(F)(F)F` was -9.51%.

As to `CNC(=O)C1Cc2ccccc2CN1CCc1cccs1` (stereo unspecified), the “Percent Effect” value is 15.23%. For `CC1(C)O[C@@](C)([C@H]2CC3(CCN(c4cnccn4)CC3)CO2)CC[C@@H]1O`, the “Percent Effect” value is listed as 106.3%. As for `CCC(C)(C)NCc1nc(C(C)(C)NC(=O)OC(C)(C)C)no1`, the “Percent Effect” value stood at 2.253%. The same measure for `O=C(O)C(F)(F)F.O=C(c1ccco1)N1CC[C@H]2[C@H]1CC(=O)N2c1cccnc1`: -20.41%. On to `CCc1nc(C)c(-c2nccn2CC2CCCCO2)[nH]1` (stereo unspecified), for which the “Percent Effect” value is recorded as -5.573%. For `O=C(O)C(F)(F)F.c1cnn(Cc2cn3c(n2)CN(Cc2nccs2)CC3)c1`, the “Percent Effect” value is recorded as 25.66%. The value for `CC(=O)N1CC(c2ncn(C(C)C)n2)c2cc(C(=O)NC(C)C)ccc21` (stereo unspecified) was -2.765%. `Cc1nc(C)n(CC2CN(Cc3cccc(C#N)c3)CCO2)n1` (stereo unspecified): the “Percent Effect” value is given as 2.978%. Regarding `Cc1ccc(NCCCNC(=O)NCC2CCS(=O)(=O)C2)nc1` (stereo unspecified), the “Percent Effect” value is recorded as 4.563%. For `CC(NC(=O)OC(C)(C)C)c1nnc(S(=O)(=O)Cc2ccc(Cl)cc2)o1` (stereo unspecified), the “Percent Effect” value was 137.4%. For the compound `C1CC1c1nsc(N2CCN(C3CC3)CC2)n1`, the “Percent Effect” value stood at -1.801%. On to `Clc1cccc(-c2nc(CNC3CCc4ncnn4C3)co2)c1` (stereo unspecified), for which the “Percent Effect” value came to 112.7%. For `CC(C)c1ccc(S(=O)(=O)N2CCCC3(CCCN3S(C)(=O)=O)C2)cc1` (stereo unspecified), the “Percent Effect” value is given as 108.3%. For the compound `CC(C)(C)C(NC(=O)CCCS(C)(=O)=O)c1ccc(F)cc1F` (stereo unspecified), the “Percent Effect” value is recorded as 6.458%. For `CNS(=O)(=O)c1ccc(CNC(=O)Nc2cc(C)on2)s1`, the “Percent Effect” value worked out at -23.04%. `Cc1nc(CNc2ccc(C(=O)NCc3ccco3)cc2C)no1`: the “Percent Effect” value turned out to be -9.034%.

`OCc1ccc(CN2CCC(n3cc(-c4ccsc4)nn3)CC2)o1`: the “Percent Effect” value is on record as -3.234%. For `O=C(O)C(F)(F)F.O=C(O)C(F)(F)F.c1ccc(CN2CCc3ncnc(-c4cccnc4)c3CC2)nc1`, the “Percent Effect” value is 17.47%. The value for `CO[C@H]1CC[C@H]2[C@H]1OCCN2C(=O)c1nn(C)c2ccccc12` was 119%; that for `COc1ccc([C@@H]2NC(=O)N[C@H]3OCCC[C@H]32)cc1` was 92.15%. On to `COc1cccc(CC2CN(C3CCN(C(C)=O)CC3)CCO2)c1` (stereo unspecified), for which the “Percent Effect” value is listed as -14.95%. The value for `CC(C)N1C(=O)C[C@H]2[C@@H]1CCN2C(=O)c1ccco1` was -5.125%. Take `CCC(C)NC(=O)c1ccc(CNC(=O)CCC(C)C)cc1` (stereo unspecified): the “Percent Effect” value worked out at 19.34%. Consider `Cc1nnc2n1CCN(CCC(=O)Nc1sccc1C#N)C2`, for which the “Percent Effect” value is given as 5.791%. Take `COCCCN1CC2(CCN(Cc3ncc[nH]3)CC2)CC1=O`: the “Percent Effect” value is given as 10.5%.
